# Test results as given in publication PMC5227109.
# Target: Sister chromatid cohesion protein 2 (UniProt Q04002)
# Test: cross-link between two proteins; cross-linking mass spectrometry
# UniProt Q04002, sequence (Q04002 whole entry): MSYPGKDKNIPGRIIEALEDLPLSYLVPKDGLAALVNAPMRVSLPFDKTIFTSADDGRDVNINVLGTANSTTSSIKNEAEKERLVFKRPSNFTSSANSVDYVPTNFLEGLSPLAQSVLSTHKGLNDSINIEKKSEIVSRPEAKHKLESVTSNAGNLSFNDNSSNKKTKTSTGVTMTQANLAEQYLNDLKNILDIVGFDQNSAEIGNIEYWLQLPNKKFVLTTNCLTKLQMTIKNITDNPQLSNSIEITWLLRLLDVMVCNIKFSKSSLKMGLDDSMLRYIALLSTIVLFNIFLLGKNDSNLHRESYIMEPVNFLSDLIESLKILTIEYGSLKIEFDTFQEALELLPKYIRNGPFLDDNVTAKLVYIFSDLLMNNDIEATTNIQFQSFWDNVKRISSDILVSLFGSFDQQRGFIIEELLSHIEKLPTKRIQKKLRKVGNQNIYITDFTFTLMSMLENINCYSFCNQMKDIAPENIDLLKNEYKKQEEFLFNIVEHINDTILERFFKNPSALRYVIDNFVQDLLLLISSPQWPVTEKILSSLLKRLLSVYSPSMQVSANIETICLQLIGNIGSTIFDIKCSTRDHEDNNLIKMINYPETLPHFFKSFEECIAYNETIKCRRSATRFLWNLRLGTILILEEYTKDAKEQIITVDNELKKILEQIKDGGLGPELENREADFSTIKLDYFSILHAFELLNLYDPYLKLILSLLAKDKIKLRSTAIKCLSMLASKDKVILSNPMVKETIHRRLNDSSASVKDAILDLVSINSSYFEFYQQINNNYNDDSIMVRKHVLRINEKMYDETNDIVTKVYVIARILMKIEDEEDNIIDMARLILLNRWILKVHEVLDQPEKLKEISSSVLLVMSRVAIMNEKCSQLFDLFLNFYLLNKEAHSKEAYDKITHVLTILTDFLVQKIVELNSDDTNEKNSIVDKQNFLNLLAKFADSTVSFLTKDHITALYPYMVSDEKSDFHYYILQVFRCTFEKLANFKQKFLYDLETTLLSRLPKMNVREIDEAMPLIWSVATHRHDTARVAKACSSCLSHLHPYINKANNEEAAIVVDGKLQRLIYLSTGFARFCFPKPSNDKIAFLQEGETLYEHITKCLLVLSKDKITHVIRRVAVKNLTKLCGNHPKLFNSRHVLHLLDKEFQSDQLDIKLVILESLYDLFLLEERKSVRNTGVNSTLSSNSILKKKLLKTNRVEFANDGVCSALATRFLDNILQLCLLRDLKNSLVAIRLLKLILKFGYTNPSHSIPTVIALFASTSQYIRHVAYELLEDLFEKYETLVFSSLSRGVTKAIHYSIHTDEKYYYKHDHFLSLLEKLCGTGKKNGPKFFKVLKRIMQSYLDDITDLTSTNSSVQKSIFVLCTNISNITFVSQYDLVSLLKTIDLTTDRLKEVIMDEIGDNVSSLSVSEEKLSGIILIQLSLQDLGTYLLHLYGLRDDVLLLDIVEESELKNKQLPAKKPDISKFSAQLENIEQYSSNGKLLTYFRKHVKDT
substance,measurement,value
"MAU2 chromatid cohesion factor homolog, P40090",listed as a hit,yes
